Laboratory results as given in article PMC7862700, “An all-to-all approach to the identification of sequence-specific readers for epigenetic DNA modifications on cytosine”.

Experiments:
Assay in all cases: DAPPL (digital affinity profiling via proximity ligation, sequencing); 10 mM Tris-HCl pH 7.5, 50 mM NaCl, 1 mM DTT, 4% glycerol, room temperature, 30 min; GST-TFs on glutathione beads, 16-mer random dsDNA library, 0.1% formaldehyde crosslink after washing; high values mean tight binding
Conditions in all cases: protein: recombinant; tags: N-terminal GST; dsDNA, one strand shown
ELK3 = biological target: T1, ELK3 (Homo sapiens, UniProt P41970 1-407)
T1 sequence: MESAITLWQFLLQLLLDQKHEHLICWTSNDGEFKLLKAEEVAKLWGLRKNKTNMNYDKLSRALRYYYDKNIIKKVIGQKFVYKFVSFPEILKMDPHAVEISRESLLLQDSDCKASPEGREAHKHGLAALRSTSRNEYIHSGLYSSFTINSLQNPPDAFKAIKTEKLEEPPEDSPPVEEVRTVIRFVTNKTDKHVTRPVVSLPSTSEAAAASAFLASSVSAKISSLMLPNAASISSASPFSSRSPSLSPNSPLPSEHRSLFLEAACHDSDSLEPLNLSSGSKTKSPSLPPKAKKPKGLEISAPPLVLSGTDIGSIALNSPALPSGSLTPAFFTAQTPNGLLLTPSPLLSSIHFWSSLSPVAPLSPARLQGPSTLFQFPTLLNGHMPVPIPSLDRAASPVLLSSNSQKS
In short: (§1)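 Beads coated with glutathione captured GST-fused human transcription factors that had been expressed in yeast, and the factors were then given DNA barcodes and pooled with a tag-only sample. The pools were incubated with 200 nmole of a random double-stranded 16-mer DNA library in Tris/NaCl/DTT/glycerol buffer for 30 min at room temperature, washed, crosslinked with 0.1% formaldehyde and proximity-ligated with BsaI/T4 ligase at 37 °C for 1 h. PCR amplification and Illumina NextSeq500 sequencing came last. Binding signal is each hexamer's read frequency for a factor divided by its frequency for the tag-only sample.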

SPIC = biological target: T2, SPIC (Homo sapiens, UniProt Q8N5J4 1-248)
T2 sequence: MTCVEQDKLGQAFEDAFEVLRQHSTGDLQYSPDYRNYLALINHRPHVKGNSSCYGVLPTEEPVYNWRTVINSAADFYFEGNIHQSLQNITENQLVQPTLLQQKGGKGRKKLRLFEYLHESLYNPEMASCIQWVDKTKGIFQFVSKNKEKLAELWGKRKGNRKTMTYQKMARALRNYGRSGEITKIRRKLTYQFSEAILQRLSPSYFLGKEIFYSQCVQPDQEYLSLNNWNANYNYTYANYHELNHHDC
In short: as §1

ELF4 = ELF4 (Homo sapiens, UniProt Q99607 1-663)
In short: as §1

ELK4 = biological target: T3, ELK4 (Homo sapiens, UniProt P28324-2 1-405)
T3 sequence: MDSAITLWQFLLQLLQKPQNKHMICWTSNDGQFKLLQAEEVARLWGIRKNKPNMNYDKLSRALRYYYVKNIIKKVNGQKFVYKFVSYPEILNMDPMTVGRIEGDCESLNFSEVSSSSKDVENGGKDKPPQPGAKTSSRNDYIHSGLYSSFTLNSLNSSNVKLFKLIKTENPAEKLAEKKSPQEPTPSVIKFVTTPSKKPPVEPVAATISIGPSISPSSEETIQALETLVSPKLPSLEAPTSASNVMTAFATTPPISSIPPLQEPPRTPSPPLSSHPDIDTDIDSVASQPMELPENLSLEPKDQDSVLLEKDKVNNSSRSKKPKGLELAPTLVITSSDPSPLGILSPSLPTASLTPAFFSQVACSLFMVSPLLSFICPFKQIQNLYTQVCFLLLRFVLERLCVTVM
In short: as §1

ERF = biological target: T4, ERF (Homo sapiens, UniProt P50548 1-548)
T4 sequence: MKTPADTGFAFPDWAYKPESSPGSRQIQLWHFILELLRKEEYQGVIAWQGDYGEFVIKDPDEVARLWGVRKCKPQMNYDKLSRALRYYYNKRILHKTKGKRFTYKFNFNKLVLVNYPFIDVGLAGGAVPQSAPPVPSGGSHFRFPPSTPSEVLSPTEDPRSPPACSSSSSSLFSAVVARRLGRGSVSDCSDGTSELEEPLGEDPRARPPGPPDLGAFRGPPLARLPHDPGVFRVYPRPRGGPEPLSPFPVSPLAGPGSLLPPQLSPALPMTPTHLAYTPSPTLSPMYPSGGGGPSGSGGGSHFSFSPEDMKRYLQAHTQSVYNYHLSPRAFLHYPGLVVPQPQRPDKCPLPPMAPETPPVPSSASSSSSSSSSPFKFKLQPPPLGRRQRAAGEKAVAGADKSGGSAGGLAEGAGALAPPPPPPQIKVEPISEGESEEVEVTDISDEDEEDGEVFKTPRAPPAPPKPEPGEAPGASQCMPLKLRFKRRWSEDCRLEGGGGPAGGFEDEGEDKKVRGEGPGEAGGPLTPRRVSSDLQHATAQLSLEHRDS
In short: as §1

ETV7 = biological target: T5, ETV7 (Homo sapiens, UniProt Q9Y603 1-341)
T5 sequence: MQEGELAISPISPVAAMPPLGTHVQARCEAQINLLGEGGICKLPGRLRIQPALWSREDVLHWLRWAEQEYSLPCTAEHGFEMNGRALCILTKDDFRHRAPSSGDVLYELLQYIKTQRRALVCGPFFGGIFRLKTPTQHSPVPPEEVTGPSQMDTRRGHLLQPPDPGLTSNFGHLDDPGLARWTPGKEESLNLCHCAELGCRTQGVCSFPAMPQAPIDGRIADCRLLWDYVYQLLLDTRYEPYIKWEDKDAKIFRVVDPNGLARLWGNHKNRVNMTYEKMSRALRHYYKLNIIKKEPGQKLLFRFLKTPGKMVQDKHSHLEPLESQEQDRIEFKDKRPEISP
In short: as §1

ELK1 = biological target: T6, ELK1 (Homo sapiens, UniProt P19419 1-428)
T6 sequence: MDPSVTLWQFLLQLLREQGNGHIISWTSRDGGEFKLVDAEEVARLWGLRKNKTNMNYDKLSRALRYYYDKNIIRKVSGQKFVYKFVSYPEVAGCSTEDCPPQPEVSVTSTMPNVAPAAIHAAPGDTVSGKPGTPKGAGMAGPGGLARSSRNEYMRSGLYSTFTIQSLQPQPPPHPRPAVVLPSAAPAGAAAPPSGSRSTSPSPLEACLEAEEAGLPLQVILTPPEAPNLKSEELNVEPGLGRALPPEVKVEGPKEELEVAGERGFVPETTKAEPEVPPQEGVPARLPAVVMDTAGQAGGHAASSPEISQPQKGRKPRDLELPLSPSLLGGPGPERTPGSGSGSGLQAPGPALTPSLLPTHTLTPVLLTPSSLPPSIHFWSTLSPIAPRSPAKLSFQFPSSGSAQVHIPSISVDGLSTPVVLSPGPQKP
In short: as §1

GABPA = biological target: T7, GABPA (Homo sapiens, UniProt Q06546 1-454)
T7 sequence: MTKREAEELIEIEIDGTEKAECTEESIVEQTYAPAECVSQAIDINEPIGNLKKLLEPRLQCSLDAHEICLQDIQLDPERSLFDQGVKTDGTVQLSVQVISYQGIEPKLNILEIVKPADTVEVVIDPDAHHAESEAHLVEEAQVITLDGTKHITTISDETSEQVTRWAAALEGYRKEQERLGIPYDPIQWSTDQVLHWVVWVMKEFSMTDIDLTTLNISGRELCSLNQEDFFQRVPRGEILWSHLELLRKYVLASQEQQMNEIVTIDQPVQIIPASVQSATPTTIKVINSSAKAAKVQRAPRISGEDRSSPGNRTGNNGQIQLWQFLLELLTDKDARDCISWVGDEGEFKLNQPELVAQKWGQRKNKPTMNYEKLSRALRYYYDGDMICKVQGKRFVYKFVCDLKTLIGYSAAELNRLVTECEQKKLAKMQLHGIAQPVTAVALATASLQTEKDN
In short: as §1

ELF1 = ELF1 (Homo sapiens, UniProt P32519 1-619)
In short: as §1

EHF = biological target: T8, EHF (Homo sapiens, UniProt Q9NZC4 1-300)
T8 sequence: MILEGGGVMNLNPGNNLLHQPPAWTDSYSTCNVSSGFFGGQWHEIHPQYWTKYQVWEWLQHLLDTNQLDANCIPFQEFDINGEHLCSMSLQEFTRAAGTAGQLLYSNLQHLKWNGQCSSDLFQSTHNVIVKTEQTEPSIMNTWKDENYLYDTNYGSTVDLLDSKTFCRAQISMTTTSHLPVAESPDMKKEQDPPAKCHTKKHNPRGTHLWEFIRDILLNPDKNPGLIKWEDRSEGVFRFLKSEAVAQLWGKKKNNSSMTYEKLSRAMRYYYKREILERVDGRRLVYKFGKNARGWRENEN
In short: as §1

ELF3 = biological target: T9, ELF3 (Homo sapiens, UniProt P78545 1-371)
T9 sequence: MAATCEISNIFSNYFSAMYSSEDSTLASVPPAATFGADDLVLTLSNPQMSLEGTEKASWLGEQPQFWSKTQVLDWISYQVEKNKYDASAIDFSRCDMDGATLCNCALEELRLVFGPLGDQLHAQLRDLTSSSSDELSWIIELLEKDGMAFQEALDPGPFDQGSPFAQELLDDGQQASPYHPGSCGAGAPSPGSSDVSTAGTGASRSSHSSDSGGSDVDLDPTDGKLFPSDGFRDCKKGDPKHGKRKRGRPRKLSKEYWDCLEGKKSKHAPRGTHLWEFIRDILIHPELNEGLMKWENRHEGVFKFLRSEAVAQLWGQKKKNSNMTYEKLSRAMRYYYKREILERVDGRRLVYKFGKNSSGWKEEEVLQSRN
In short: as §1

ETV3L = biological target: T10, ETV3L (Homo sapiens, UniProt Q6ZN32 1-361)
T10 sequence: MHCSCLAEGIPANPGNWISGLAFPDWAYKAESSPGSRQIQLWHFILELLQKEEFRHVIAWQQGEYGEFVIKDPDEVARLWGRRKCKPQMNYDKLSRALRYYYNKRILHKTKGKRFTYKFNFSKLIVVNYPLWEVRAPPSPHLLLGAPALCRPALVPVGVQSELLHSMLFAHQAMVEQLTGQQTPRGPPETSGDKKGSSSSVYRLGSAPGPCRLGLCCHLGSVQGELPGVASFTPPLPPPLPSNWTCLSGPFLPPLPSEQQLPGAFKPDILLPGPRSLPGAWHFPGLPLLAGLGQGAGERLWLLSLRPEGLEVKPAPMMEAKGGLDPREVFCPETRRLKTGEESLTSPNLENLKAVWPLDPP
In short: as §1

ETS2 = biological target: T11, ETS2 (Homo sapiens, UniProt P15036 1-469)
T11 sequence: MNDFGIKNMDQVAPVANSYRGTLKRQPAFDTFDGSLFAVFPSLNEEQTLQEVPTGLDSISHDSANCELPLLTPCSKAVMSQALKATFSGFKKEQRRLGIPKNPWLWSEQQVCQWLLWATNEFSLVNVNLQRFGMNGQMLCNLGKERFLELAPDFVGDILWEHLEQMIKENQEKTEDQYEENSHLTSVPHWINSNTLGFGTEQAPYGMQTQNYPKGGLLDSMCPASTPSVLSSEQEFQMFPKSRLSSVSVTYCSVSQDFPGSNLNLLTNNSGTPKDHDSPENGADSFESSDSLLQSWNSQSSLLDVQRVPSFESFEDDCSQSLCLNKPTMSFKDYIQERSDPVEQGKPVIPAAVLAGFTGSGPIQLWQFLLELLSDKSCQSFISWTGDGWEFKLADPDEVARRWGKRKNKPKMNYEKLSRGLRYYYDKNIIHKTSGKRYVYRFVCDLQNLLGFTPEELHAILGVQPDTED
In short: as §1

SPDEF = biological target: T12, SPDEF (Homo sapiens, UniProt O95238 1-335)
T12 sequence: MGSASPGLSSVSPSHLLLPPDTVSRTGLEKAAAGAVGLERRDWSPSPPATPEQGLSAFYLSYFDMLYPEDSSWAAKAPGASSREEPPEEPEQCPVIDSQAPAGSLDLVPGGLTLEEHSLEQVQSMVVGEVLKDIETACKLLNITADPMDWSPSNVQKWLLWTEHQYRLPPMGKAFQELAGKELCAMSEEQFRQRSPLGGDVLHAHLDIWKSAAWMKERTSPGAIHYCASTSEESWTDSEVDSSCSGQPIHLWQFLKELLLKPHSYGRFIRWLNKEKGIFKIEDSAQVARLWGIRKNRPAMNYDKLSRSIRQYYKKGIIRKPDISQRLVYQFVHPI
In short: as §1

ETV3 = biological target: T13, ETV3 (Homo sapiens, UniProt P41162-2 1-143)
T13 sequence: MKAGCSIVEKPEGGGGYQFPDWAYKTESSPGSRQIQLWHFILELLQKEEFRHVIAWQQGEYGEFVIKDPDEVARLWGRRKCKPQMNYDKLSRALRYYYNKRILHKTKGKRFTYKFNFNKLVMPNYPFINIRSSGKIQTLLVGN
In short: as §1

ETV6 = ETV6 (Homo sapiens, UniProt P41212 1-452)
In short: as §1

ELF4, sequence (Q99607 whole entry): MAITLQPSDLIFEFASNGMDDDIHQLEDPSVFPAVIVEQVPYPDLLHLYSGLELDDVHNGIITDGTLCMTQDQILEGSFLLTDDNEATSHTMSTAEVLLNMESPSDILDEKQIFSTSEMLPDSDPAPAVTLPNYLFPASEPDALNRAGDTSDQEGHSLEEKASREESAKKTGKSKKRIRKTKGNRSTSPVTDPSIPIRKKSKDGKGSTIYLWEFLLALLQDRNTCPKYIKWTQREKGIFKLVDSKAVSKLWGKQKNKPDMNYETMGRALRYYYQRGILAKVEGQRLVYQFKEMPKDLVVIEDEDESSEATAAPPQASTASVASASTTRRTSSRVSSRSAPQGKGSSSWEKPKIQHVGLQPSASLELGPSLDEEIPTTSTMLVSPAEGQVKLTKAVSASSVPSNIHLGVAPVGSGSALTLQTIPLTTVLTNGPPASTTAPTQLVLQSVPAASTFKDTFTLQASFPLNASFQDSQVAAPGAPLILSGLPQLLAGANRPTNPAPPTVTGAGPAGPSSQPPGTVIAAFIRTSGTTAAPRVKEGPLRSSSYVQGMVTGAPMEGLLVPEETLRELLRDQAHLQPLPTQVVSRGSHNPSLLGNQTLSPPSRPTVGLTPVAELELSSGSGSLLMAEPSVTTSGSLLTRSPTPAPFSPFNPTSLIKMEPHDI
ETV6, sequence (P41212 whole entry): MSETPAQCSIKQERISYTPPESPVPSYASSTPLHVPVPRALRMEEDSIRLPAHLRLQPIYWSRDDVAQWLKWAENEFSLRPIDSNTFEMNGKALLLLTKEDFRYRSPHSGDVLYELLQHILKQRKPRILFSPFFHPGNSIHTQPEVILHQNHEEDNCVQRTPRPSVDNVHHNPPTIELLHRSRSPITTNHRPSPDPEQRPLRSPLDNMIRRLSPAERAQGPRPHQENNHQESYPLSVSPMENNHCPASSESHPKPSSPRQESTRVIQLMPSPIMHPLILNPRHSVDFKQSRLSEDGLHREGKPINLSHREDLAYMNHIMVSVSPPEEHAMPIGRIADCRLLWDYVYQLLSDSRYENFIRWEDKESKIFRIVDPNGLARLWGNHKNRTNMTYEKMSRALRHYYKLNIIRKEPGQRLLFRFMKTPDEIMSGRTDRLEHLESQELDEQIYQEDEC
ELF1, sequence (P32519 whole entry): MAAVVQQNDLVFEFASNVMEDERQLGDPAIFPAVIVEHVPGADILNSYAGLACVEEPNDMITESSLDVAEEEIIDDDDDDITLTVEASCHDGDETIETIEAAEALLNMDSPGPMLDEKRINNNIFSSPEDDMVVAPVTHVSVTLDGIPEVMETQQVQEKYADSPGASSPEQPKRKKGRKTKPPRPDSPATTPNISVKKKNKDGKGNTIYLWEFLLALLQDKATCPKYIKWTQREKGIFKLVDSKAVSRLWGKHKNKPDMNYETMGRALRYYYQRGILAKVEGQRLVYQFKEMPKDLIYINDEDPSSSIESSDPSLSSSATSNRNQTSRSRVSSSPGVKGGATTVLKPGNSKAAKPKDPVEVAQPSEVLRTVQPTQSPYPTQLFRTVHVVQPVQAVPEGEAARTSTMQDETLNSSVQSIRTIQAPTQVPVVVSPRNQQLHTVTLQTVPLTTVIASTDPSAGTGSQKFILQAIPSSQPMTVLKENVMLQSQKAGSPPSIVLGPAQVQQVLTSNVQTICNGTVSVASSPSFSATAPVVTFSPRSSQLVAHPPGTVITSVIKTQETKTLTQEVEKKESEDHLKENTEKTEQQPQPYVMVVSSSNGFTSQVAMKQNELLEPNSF

TGAAGA
binding signal (ELK3): 1.03 fold enrichment (6-mer frequency, TF over GST control) | binding signal (SPIC): 1.01 fold enrichment (6-mer frequency, TF over GST control) | binding signal (ELF4): 1.01 fold enrichment (6-mer frequency, TF over GST control) | binding signal (ELK4): 1.02 fold enrichment (6-mer frequency, TF over GST control) | binding signal (ERF): 1.09 fold enrichment (6-mer frequency, TF over GST control) | binding signal (ETV7): 1.04 fold enrichment (6-mer frequency, TF over GST control)

ATAAGT
binding signal (ELK1): 1.05 fold enrichment (6-mer frequency, TF over GST control) | binding signal (GABPA): 1.07 fold enrichment (6-mer frequency, TF over GST control) | binding signal (ELF1): 1.08 fold enrichment (6-mer frequency, TF over GST control) | binding signal (EHF): 1.04 fold enrichment (6-mer frequency, TF over GST control) | binding signal (ELK3): 1.09 fold enrichment (6-mer frequency, TF over GST control) | binding signal (SPIC): 1.02 fold enrichment (6-mer frequency, TF over GST control) | binding signal (ELF4): 1.1 fold enrichment (6-mer frequency, TF over GST control) | binding signal (ELK4): 1.06 fold enrichment (6-mer frequency, TF over GST control) | binding signal (ELF3): 1.09 fold enrichment (6-mer frequency, TF over GST control) | binding signal (ETV3L): 1.05 fold enrichment (6-mer frequency, TF over GST control) | binding signal (ETS2): 1.06 fold enrichment (6-mer frequency, TF over GST control) | binding signal (SPDEF): 1.05 fold enrichment (6-mer frequency, TF over GST control) | binding signal (ETV7): 1.05 fold enrichment (6-mer frequency, TF over GST control) | binding signal (ETV3): 1.03 fold enrichment (6-mer frequency, TF over GST control) | binding signal (ETV6): 1.06 fold enrichment (6-mer frequency, TF over GST control)
